Tests used:
Assay in all cases: log2 ratio of Biotin-Ahx-Ub-VS probe labelling (fragment/DMSO); higher = less target engagement (more negative = stronger competition), active = hit call of the paper (q ≤ 0.05, log2 ratio ≤ -1)
Details in all cases: compound concentration: 200 uM; treatment time: 3 h
USP42 = biological target: T1, USP42 (UniProt Q9H9J4)
T1 sequence (whole entry): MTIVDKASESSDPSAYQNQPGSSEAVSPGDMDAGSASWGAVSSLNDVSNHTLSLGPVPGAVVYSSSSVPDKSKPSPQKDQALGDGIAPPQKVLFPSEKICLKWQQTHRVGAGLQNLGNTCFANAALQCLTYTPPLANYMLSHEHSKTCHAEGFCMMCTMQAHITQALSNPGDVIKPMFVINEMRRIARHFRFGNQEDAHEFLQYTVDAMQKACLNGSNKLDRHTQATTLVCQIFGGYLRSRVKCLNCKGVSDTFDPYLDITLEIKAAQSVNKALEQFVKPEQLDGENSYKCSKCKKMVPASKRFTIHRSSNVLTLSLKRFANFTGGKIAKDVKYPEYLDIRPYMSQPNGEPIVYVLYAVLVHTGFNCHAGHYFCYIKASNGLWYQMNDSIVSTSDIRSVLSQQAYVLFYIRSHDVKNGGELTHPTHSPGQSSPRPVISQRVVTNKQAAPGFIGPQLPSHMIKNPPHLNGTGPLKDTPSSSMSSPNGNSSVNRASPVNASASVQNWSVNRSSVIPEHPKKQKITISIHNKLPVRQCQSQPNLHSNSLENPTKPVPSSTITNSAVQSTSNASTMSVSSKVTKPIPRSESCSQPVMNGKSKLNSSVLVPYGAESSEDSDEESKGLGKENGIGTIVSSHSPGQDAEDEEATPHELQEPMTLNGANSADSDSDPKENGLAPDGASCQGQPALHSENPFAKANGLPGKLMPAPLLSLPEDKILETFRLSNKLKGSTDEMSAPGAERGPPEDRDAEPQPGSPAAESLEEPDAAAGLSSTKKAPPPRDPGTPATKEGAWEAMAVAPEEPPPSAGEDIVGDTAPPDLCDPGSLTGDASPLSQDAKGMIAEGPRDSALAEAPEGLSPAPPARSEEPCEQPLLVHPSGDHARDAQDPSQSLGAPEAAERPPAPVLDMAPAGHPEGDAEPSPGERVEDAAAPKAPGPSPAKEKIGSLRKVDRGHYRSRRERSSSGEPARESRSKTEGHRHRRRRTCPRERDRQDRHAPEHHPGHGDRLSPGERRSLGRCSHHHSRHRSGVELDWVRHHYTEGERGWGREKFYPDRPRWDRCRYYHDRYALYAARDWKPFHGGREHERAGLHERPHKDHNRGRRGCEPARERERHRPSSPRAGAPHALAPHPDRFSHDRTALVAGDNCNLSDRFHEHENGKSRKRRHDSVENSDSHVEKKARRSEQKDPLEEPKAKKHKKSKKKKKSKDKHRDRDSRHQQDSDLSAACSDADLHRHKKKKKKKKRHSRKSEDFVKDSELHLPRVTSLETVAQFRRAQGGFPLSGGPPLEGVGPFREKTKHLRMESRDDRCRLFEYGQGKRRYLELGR
Summary of the method: (§1)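 Triplicate samples of HEK293T lysate, 495 µg each, received fragment at 200 µM or vehicle for 3 h, followed by Biotin-Ahx-Ub-VS (0.5 µM final) for 1 h. After NeutrAvidin enrichment of labelled DUBs and LysC/trypsin digestion, peptides were run by diaPASEF LC-MS/MS. The values are average log2 fragment/vehicle ratios from global-median-normalised Spectronaut label-free quantities, tested by unpaired t-test on proteins having ≥2 unique peptides.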

USP46 = USP46 (UniProt P62068)
Summary of the method: as §1

USP47 = biological target: T2, USP47 (UniProt Q96K76)
T2 sequence (whole entry): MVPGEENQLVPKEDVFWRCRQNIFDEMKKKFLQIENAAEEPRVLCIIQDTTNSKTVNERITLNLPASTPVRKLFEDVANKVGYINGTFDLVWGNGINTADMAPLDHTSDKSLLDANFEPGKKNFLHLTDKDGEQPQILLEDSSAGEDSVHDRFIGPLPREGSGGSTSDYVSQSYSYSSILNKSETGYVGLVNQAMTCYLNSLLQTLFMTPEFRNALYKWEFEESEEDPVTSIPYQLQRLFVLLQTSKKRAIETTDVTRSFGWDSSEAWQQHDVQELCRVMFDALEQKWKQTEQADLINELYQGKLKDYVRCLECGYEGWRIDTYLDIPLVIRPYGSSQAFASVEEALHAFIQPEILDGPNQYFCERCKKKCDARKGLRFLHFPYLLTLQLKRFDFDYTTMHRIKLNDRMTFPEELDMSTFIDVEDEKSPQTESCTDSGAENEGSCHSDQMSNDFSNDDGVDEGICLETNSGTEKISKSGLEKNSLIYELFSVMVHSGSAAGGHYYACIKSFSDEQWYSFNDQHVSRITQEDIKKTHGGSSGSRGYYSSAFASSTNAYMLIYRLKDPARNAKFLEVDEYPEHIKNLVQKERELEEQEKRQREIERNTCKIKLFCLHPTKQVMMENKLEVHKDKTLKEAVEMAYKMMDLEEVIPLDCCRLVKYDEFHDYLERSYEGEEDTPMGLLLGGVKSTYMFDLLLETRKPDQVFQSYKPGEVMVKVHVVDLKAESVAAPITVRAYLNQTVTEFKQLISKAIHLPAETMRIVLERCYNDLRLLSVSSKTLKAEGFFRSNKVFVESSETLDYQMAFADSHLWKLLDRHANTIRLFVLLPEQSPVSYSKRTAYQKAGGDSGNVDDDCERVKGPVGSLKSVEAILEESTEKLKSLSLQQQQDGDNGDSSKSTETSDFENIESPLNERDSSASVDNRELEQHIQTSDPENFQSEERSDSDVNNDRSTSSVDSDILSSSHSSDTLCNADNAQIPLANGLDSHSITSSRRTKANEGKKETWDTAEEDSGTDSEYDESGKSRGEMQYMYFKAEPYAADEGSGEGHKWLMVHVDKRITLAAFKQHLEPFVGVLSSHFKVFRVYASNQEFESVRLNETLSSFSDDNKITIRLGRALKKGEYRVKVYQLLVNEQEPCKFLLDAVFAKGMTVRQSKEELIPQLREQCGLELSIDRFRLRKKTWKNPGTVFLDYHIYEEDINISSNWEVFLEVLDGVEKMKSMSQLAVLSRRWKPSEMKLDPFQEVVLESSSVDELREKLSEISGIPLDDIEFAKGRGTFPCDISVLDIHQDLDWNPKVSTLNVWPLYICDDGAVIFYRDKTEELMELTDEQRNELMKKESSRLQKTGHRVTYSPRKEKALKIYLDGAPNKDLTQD
Summary of the method: as §1

USP48 = biological target: T3, USP48 (UniProt Q86UV5)
T3 sequence (whole entry): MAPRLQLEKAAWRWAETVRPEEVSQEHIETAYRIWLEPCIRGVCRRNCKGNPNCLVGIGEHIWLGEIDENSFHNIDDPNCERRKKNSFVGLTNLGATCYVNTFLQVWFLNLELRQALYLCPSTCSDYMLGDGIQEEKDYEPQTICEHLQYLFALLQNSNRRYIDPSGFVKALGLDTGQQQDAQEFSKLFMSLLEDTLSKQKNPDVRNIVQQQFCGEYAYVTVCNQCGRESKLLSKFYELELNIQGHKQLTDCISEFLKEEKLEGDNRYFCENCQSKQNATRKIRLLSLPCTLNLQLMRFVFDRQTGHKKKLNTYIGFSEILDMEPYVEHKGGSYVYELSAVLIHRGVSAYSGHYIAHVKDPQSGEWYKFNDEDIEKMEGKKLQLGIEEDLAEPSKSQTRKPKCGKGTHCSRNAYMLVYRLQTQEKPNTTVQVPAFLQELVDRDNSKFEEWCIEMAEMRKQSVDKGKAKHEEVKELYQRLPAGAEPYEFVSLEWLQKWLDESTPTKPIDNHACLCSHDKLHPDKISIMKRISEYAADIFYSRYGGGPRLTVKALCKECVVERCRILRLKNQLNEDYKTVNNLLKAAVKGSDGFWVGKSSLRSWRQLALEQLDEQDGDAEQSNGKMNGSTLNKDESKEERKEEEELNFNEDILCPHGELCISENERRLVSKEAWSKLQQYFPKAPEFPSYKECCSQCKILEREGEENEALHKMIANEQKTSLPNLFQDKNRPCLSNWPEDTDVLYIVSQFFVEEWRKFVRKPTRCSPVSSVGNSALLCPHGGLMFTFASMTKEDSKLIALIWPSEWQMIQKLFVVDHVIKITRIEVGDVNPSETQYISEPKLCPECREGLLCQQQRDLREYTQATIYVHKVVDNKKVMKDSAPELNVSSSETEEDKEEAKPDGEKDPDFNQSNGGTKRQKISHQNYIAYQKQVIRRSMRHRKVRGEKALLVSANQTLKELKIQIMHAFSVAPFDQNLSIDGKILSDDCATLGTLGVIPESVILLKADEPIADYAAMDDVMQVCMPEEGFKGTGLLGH
Summary of the method: as §1

USP5 = biological target: T4, USP5 (UniProt P45974)
T4 sequence (whole entry): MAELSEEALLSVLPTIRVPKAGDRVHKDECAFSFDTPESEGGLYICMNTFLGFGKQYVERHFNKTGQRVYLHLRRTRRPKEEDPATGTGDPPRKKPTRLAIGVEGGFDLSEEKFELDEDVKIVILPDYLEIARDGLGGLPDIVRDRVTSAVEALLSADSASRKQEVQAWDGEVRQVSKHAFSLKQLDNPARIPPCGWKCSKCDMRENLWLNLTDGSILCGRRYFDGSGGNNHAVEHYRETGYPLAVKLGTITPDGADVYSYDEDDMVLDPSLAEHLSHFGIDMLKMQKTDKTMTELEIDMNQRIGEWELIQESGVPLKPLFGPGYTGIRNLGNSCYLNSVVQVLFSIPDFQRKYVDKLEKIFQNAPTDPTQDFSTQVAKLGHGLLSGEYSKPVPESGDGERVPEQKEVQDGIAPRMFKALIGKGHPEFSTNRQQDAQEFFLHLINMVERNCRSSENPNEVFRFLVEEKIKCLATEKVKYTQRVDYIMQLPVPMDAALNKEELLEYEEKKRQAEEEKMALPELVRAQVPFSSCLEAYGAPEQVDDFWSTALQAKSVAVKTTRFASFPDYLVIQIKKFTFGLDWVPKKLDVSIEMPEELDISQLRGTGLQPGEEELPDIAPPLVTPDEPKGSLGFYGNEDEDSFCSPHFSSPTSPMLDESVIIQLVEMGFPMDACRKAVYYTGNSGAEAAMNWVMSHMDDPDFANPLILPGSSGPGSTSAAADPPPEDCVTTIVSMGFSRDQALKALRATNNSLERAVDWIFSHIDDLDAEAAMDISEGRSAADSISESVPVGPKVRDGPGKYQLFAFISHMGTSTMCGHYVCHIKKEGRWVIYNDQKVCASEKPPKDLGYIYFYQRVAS
Summary of the method: as §1

USP54 = USP54 (UniProt Q70EL1)
Summary of the method: as §1

USP7 = USP7 (UniProt Q93009)
Summary of the method: as §1

USP8 = biological target: T5, USP8 (UniProt P40818)
T5 sequence (whole entry): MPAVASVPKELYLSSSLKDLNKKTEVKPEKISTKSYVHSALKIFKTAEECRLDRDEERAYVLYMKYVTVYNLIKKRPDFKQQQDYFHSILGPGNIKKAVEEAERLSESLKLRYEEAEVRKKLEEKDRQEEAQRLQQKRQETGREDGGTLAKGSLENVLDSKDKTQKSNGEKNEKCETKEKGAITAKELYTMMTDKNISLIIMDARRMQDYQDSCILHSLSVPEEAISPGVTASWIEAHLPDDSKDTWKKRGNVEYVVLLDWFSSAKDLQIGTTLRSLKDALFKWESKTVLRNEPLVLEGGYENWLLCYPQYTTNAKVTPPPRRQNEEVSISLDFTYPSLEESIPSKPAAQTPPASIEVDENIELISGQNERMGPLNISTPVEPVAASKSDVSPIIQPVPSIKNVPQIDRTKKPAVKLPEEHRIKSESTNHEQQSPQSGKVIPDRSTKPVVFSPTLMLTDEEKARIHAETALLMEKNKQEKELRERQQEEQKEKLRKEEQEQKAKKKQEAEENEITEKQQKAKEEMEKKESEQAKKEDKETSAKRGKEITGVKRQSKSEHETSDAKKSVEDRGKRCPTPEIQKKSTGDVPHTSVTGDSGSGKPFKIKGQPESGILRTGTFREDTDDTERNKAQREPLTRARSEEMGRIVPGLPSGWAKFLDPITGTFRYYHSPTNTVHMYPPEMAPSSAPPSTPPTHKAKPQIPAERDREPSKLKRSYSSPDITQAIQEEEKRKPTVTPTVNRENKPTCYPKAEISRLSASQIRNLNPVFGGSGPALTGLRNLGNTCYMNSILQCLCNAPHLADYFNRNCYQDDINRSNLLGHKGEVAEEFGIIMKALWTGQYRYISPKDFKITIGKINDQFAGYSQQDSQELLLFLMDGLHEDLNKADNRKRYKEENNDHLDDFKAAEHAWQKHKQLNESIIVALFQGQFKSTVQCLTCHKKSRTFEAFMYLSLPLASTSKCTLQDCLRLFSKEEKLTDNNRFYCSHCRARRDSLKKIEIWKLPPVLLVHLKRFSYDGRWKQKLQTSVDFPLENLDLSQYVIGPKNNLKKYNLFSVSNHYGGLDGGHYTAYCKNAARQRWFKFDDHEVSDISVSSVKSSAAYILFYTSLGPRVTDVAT
Summary of the method: as §1

USP9X = USP9X (UniProt Q93008)
Summary of the method: as §1

UniProt O00487 = biological target: UniProt O00487
Summary of the method: as §1

Measured: log2 ratio of Biotin-Ahx-Ub-VS probe labelling

Chain of USP9X (Q93008 whole entry): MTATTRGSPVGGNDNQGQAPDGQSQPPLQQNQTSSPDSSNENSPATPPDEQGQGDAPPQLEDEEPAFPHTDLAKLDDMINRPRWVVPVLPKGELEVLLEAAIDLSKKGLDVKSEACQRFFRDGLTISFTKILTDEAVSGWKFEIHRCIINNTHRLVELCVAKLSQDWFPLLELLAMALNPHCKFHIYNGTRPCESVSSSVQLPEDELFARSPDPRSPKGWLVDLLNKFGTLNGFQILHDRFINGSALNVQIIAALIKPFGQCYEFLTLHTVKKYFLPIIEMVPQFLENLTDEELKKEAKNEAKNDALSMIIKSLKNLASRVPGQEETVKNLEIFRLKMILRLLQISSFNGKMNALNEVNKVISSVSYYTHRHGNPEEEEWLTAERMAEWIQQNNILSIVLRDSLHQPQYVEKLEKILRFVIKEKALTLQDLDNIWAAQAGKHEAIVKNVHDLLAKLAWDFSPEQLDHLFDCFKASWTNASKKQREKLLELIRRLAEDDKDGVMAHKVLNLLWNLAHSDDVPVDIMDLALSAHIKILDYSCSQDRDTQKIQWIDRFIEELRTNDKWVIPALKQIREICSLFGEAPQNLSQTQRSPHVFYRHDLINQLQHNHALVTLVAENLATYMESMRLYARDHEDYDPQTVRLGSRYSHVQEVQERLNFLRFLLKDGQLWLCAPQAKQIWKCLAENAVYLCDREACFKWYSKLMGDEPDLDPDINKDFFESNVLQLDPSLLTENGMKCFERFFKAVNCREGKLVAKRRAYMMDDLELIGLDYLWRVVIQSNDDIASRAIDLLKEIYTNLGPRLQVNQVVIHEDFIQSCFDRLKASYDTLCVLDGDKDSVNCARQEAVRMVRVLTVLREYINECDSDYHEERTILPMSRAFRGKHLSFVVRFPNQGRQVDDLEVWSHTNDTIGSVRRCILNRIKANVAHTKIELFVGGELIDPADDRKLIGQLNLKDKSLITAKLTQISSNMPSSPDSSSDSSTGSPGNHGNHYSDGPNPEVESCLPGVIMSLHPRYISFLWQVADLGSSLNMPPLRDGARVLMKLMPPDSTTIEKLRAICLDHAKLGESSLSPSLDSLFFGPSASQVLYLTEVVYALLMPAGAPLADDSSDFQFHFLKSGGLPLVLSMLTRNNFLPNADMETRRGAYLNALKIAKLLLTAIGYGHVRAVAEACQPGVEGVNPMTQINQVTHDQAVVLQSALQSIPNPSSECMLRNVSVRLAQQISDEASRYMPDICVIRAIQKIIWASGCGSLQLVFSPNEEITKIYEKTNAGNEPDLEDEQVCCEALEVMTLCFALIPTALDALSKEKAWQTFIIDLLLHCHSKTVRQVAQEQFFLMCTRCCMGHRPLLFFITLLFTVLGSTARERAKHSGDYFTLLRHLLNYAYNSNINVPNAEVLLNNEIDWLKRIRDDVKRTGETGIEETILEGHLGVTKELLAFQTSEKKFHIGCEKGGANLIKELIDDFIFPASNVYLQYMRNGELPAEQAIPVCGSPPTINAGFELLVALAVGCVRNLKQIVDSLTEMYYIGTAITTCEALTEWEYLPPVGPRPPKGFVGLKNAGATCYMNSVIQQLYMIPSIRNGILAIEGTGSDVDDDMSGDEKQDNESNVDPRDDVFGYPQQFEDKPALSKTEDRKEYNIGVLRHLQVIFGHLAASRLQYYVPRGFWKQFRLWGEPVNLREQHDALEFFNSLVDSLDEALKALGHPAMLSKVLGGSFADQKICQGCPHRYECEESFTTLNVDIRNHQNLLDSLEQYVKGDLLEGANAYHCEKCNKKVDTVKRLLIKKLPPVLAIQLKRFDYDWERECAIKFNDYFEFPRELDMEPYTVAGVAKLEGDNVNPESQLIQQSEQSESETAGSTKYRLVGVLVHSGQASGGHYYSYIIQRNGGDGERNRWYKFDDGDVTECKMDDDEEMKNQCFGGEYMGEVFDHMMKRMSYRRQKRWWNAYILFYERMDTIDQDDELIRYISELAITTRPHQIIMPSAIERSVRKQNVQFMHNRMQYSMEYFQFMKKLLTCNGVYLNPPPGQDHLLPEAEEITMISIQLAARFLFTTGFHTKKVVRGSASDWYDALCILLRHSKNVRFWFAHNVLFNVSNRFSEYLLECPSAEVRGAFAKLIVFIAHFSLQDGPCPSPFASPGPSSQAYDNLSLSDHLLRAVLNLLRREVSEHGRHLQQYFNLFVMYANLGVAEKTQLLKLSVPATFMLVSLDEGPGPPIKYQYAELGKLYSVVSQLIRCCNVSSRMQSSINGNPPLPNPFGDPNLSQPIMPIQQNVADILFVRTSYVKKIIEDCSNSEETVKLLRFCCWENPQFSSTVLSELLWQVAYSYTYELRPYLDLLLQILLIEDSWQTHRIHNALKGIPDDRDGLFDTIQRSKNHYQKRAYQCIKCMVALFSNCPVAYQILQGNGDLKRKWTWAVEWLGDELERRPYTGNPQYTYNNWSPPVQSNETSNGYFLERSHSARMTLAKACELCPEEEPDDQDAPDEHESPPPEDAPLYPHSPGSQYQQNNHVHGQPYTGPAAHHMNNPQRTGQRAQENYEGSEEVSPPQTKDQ
Chain of USP7 (Q93009 whole entry, looked up): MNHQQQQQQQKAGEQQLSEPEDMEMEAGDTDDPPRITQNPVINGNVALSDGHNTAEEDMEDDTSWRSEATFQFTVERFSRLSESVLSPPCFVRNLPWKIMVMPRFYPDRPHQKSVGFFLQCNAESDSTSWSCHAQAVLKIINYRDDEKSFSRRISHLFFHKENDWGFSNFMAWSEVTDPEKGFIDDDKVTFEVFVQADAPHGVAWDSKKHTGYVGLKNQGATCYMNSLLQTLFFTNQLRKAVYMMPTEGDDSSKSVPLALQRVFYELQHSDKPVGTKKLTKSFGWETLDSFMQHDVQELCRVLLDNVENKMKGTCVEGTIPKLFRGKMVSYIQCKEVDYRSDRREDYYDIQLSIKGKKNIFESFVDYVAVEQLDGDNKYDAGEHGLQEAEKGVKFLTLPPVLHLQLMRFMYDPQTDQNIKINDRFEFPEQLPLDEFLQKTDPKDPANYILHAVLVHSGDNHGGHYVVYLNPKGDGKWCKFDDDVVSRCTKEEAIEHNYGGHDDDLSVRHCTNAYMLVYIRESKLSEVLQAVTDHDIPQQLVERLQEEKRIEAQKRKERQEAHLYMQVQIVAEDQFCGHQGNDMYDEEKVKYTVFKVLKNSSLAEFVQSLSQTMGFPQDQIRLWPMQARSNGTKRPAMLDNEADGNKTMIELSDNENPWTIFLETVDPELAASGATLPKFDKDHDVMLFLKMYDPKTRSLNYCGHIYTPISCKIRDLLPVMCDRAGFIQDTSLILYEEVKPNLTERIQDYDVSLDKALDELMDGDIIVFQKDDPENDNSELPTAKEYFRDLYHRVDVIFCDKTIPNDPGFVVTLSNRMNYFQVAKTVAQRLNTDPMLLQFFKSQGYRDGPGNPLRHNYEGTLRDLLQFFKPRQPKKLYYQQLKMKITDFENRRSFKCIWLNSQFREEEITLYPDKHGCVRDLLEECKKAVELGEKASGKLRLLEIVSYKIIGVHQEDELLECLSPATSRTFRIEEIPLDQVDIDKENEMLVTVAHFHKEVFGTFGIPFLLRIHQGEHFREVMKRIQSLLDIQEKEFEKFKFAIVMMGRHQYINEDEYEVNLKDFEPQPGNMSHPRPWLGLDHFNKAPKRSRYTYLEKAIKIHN
Chain of UniProt O00487 (O00487 whole entry): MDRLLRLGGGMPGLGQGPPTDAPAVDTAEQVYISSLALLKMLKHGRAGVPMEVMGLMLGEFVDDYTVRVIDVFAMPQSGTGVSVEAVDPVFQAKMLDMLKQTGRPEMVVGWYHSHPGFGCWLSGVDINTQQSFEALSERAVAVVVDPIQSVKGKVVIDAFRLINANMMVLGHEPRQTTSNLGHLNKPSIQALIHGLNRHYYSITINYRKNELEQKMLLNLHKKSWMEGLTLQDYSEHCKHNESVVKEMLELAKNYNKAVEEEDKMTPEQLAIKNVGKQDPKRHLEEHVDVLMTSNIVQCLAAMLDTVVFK
Chain of USP46 (P62068 whole entry): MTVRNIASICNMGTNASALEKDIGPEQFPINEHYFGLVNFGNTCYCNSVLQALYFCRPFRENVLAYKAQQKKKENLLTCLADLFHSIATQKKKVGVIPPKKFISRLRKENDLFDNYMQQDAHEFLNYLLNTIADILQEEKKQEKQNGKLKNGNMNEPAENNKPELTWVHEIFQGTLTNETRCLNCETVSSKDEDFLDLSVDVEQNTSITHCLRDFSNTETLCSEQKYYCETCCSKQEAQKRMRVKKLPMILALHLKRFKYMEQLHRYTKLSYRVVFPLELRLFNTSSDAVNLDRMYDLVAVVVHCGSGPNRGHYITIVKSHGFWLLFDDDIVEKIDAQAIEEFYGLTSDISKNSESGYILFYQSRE

Cl.Cn1cnc2cc(CNC(=O)CCl)ccc21
inactive: USP42 0.00921 | USP46 -0.0392 | USP47 -0.0799 | USP48 0.192 | USP5 -0.445 | USP54 -0.109 | USP7 -0.083 | USP8 -0.103 | USP9X -0.0792 | UniProt O00487 -0.00543
